Most compounds without a hit are left out; they make up all but 2.1% or so of the library.
aSyn yeast inh – qHTS of alpha-syn Inhibitors; actives 0.14% (n = 370,000); Potency, µM (series often up to 46.1 µM), actives largely listed as activators; Yeast expressing alpha-synuclein, growth rescue, BacTiter-Glo, 24 h; further: nearly all actives have a fitted effect of over 65% in size
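Screening used galactose-induced yeast with toxic alpha-synuclein levels, exposed to compound for 24 hr at 30 deg C. Cell growth, read with BacTiter-Glo luminescence, gave the measured signal.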
GRP78 ERSR act – qHTS for Inducers of the Endoplasmic Reticulum Stress Response (ERSR) in Human Glioma: qHTS | U87-MG GRP78 promoter luciferase reporter, 16 h | Potency, µM, most hits filed as activators | actives 0.02% (n = 420,000) | AID 602332, 2012; further: series mostly up to about 76 µM; nearly all actives have a fitted effect of over 35% in size
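ERSR induction read as luciferase luminescence (Bright-Glo, 10 min at room temperature) in stably transfected human U87-MG glioma cells exposed to compounds for 16 h, using GRP78 as sensor.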
A-T KAP1 phos – qHTS Assay for Identifying a Potential Treatment of Ataxia-Telangiectasia; F2112 A-T fibroblasts, KAP-1 phosphorylation AlphaLISA; neocarzinostatin DNA damage 30 min before lysis; Potency, µM (series often up to 57.5 µM), most hits filed as activators; actives 0.19% (n = 320,000); AID 485349, 2010; further: nearly all actives have a fitted effect of over 45% in size
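ATM-like activity read as KAP-1 phosphorylation via AlphaLISA donor/acceptor antibody pairs after lysis and 6 hr at 25C. Cells were ATM-null patient fibroblasts (F2112, hTERT), dosed 60 min, then exposed to the DSB inducer NCS for 30 min.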
Mito fusion act – qHTS Assay for Small Molecule Inhibitors of Mitochondrial Division or Activators of Mitochondrial Fusion | Potency, µM (series often up to 46.1 µM), actives largely listed as activators | actives 0.23% (n = 320,000) | S. cerevisiae fusion-defective mutant growth rescue, CellTiterGlo 48 h | AID 485298, 2010; further: nearly all actives have a fitted effect of over 45% in size
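Compounds are tested for their ability to restore growth of mitochondrial fusion-defective yeast strains at non-permissive 37C in YPEG medium over 48 hours. Viability is quantified by luciferase luminescence.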
TDP-43 yeast inh – qHTS of TDP-43 Inhibitors; actives 1.8% (n = 410,000); TDP-43 expressing yeast growth rescue, BacTiter-Glo, 24 h; Potency, µM (top dose mostly 46.1 µM), actives largely listed as activators; AID 652104, 2013; further: nearly all actives have a fitted effect of over 50% in size
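Luminescence from BacTiter-Glo reports growth of TDP-43-expressing yeast after 24 hr at 30 deg C with compound. Cells were raffinose-pregrown to mid-log, then seeded in galactose medium at OD600=0.02.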
Abeta yeast res – qHTS for compounds that reverse cellular toxicity of Amyloid beta (A-beta) peptide in yeast: Primary Screen | yeast expressing A-beta42, growth rescue, OD600, 48 h; response scale: 0% DMSO, 100% iron-clioquinol control | Potency, µM (doses to about 46.1 µM), most hits filed as activators | actives 0.063% (n = 410,000); further: nearly all actives have a fitted effect of over 55% in size
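Yeast growth medium received pinned compounds, then yeast cells expressing toxic A-beta were added; plates incubated at 30 C for 48 hr. Growth read as absorbance at 600 nm, normalized to DMSO and equimolar FeCl3 plus clioquinol controls.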
Large screens that a line does not name were inactive. The call rests on the fitted dose curve; in most records, active means well fitted curve in the direction sought with a large enough effect; inconclusive means small, poorly fitted or top-dose-only effect, or another doubt; inactive means no such curve, though single readings can be large; an effect the other way counts as inactive or inconclusive.

COc1ccc(S(=O)(=O)N2CCN(C(=O)c3ccco3)CC2)c(C)c1C	TDP-43 yeast inh 22µM
O=S(=O)(c1cc(Br)ccc1Br)N1CCCCCC1	TDP-43 yeast inh 7.9µM
COc1ccc2cc(C(=O)N/N=C/c3sc4ccccc4c3O)ccc2c1	aSyn yeast inh 10µM
O=C(NCc1ccc(Cl)cc1)c1csc(-c2cccnc2)n1	TDP-43 yeast inh 15.8µM
COc1cccc(OCC(=O)NCCS(=O)(=O)N2CCN(c3ccccc3F)CC2)c1	TDP-43 yeast inh inconclusive (no result: aSyn yeast inh, A-T KAP1 phos, Mito fusion act)
C/C(=N/NS(=O)(=O)c1ccc(C)cc1)c1cccc(NC(=O)c2cccc(Cl)c2)c1	none
CN(C)c1ccc(C2C=C(c3ccc(Cl)cc3OC(F)F)Nc3ncnn32)cc1 (stereo unspecified)	none
O=S(=O)(c1ccc(Cl)c(Cl)c1)c1snnc1-c1ccccc1	TDP-43 yeast inh 13µM
O=C(C[n+]1cccc(Br)c1)c1ccc(I)cc1	none (no result: aSyn yeast inh, A-T KAP1 phos, Mito fusion act, TDP-43 yeast inh, Abeta yeast res)
CNC(=O)C1CCC(Cn2c(=O)c3sccc3n(Cc3cc(C)ccc3C)c2=O)CC1 (stereo unspecified)	none (no result: aSyn yeast inh, A-T KAP1 phos, Mito fusion act)
CCC1CN(CCC(=O)N2CCN(c3ncccn3)CC2)Cc2cc(OC)ccc2O1 (stereo unspecified)	none (no result: aSyn yeast inh, A-T KAP1 phos, Mito fusion act, TDP-43 yeast inh, Abeta yeast res)
Cc1nn(CC(=O)OCCOc2ccc(Br)cc2)c(C)c1[N+](=O)[O-]	TDP-43 yeast inh 13µM
c1ccc(-c2nnsc2-c2ccccc2)cc1	TDP-43 yeast inh inconclusive
Cc1nc(N2CCCCC2C)c2c(C)c(C(=O)Nc3ccccc3C(F)(F)F)sc2n1 (stereo unspecified)	TDP-43 yeast inh 14µM
CC(=O)CSc1nc(-c2ccccc2)c(-c2ccccc2)o1	TDP-43 yeast inh 16µM
Cc1nc(C/C(=N\Nc2ccccc2)c2ccc(O)cc2O)cs1	TDP-43 yeast inh 20µM
COc1cc(C(=O)NCCc2csc(-c3ccc(Cl)cc3)n2)cc(OC)c1OC	TDP-43 yeast inh 22.4µM (no result: aSyn yeast inh, A-T KAP1 phos, Mito fusion act)
O=C(Cc1ccc(NC(=O)N2CCSc3ncccc32)cc1)NCCc1ccccc1	none (no result: aSyn yeast inh, A-T KAP1 phos, Mito fusion act)
CCOC(=O)c1cccc(NC(=O)C2CCN(c3nnc(C)c4c(C)n(-c5ccccc5)nc34)CC2)c1	none (no result: aSyn yeast inh, A-T KAP1 phos, Mito fusion act)
CCn1nc(C)cc1C(=O)NCC1Cc2cc(C)cc(-c3ccccc3C(=O)OC)c2O1 (stereo unspecified)	none (no result: aSyn yeast inh, A-T KAP1 phos, Mito fusion act, TDP-43 yeast inh, Abeta yeast res)
COCc1ccc(CN2CCOc3c(O)cc(-c4cc(C)c5ccc(F)cc5n4)cc3C2)o1	none (no result: aSyn yeast inh, A-T KAP1 phos, Mito fusion act, TDP-43 yeast inh, Abeta yeast res)
CCOc1cc(S(=O)(=O)NC2CCCC2)ccc1Cl	TDP-43 yeast inh 20µM
Cc1cc(Sc2nnc(N)s2)c2ccccc2n1	A-T KAP1 phos 39.8µM
C[C@@H]1CC[C@H]2C(=O)O[C@H](CN=[N+]=[N-])CN2[C@@H]1c1ccc(Br)cc1	none (no result: aSyn yeast inh, A-T KAP1 phos, Mito fusion act, TDP-43 yeast inh, Abeta yeast res)
S=C(NCCc1cccc(Cl)c1)NC1CCCCC1	Abeta yeast res 7.1µM
CCOC(=O)c1c(S(=O)(=O)N2CCCC(C(=O)NCc3ccccc3OC)C2)c(C)n(C)c1C (stereo unspecified)	none (no result: aSyn yeast inh, A-T KAP1 phos, Mito fusion act)
CCOc1ccc(OCCCC(=O)O)cc1	TDP-43 yeast inh 13µM
COC(=O)c1ccc(OCC2c3cc(OC)c(OC)cc3CCN2C(=O)c2ccc(OC)cc2)cc1 (stereo unspecified)	TDP-43 yeast inh 35µM (no result: A-T KAP1 phos, Mito fusion act)
Cc1nnc(SCc2ccc(F)cc2)s1	none
Cc1csc(SCc2nnc(-c3ccccc3Br)o2)n1	none
O=C(Oc1ccc(Cl)c2cccnc12)c1cccnc1	TDP-43 yeast inh 11µM
COc1ccccc1NS(=O)(=O)c1ccc(OC)c(OC)c1	none
CC(O/N=C(\N)c1ccccc1)C(=O)Nc1cccc(C(F)(F)F)c1 (stereo unspecified)	TDP-43 yeast inh 13µM (no result: Mito fusion act)
Cc1ccccc1OCC(=O)Nc1ccccc1N1CCCCC1	A-T KAP1 phos 32µM
O=C(COc1ccccc1Cl)NC(=S)N1CCc2ccccc21	TDP-43 yeast inh 18µM, Abeta yeast res inconclusive

Source: PubChem (National Center for Advancing Translational Sciences (NCATS))
